GPR151 ag: activators of human GPR151. activation, % at 11.2 µM. Q8TDV0. hit rate 1% among 650,000. PathHunter beta-arrestin GPR151 cells, luminescence; in the data active = activation above about 4.9%;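 note: 0% = median of compound wells and 100% = cells with positive control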
Target sequence (Q8TDV0 whole entry, looked up): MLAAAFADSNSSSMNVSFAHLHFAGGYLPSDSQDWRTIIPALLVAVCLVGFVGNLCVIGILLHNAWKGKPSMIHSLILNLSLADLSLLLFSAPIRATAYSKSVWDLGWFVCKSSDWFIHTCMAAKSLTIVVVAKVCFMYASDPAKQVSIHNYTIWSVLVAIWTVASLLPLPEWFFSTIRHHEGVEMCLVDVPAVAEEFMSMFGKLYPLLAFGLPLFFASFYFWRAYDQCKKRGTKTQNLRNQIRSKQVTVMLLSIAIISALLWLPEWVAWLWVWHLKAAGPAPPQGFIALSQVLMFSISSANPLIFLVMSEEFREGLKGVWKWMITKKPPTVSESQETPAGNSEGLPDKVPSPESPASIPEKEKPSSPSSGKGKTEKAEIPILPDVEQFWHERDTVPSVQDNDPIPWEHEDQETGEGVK
FBW7 activator: activators of human E3 ligase FBW7. AID 1259310. Q969H0. hit rate 0.13% among 650,000. AlphaScreen FBW7–phospho-cyclin E peptide binding, activator screen. normalized activity (activation), % at 26.1 µM; in the data active = normalized activity above about 1.9%;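 note: purified mutant Fbw7 with reduced substrate affinity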
TEAD-YAP block: TEAD-YAP interaction inhibition; AID 1259422; hit rate 1.4% among 640,000; HEK-TIYL cells, TEAD-Gal4/YAP UAS-luciferase luminescence; inhibition, % at 9.12 µM; in the data active = inhibition above about 32%;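 note: 0% = median of test compound wells and 100% = reference inhibitor wells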
MITF inh: human MITF inhibition, primary screen. AID 1259374. inhibition, % at 2.6 µM. hit rate 0.91% among 650,000. AlphaScreen MITF homodimerization, bead proximity signal; in the data active = inhibition above about 50%;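 note: 0% = vehicle wells with protein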
Active calls of the source: *; . = not tested or not shown; ! = a repeat was not active. Rows were chosen to be rich in hits. Some 3.4% of all compounds tested hit in one or more screens of this group.

SMILES | GPR151 ag | FBW7 activator | TEAD-YAP block | MITF inh
Cn1ccc(C(=O)NCC2Cc3cc(-c4cnccn4)cc(Cl)c3O2)n1 (stereo not drawn) | 0.5 | 0.1 | -0.5 | 17.6
O=C(NCc1ccccc1)/C(=C/C=C/c1ccccc1)NC(=O)c1ccccc1 | -0.4 | -0.1 | -0.8 | 2.4
FC(F)(F)c1cccc(-n2cc(-c3ccccc3)c3c(NCCc4ccc(Cl)cc4)ncnc32)c1 | -0.1 | -0.1 | 8.0 | -0.9
CCOC(=O)C1(CCOC)CCN(Cc2ccc(Cl)cc2)CC1 | 1.6 | 0.3 | 1.6 | 5.3
NC(=O)c1cccc2c1NC(C(=O)O)C1CC=CC21 (stereo not drawn) | 0.0 | -2.1 | 0.1 | 57.0*
Oc1ccc(CCNc2nc(Nc3cnccn3)nc3c2ncn3C2CCCCC2)cc1 | -0.3 | 0.1 | 40.1* | -7.3
CCN1CCN(C(=O)c2sc3ncnc(N4CCN(c5ccccn5)CC4)c3c2C)CC1 | -0.2 | -0.1 | 19.2 | 5.6
CN(C)CCn1c(N)c(S(=O)(=O)c2ccc(F)cc2)c2nc3ccccc3nc21 | -0.2 | 0.4 | -1.0 | 0.2
COCCCNc1ncnc2c1cnn2-c1ccccc1 | -0.6 | -0.1 | 42.5* | 10.2
Cc1ccc(-c2noc(N=O)c2NO)cc1 | 1.0 | 0.0 | 36.3* | -3.0
Cc1ccc(-c2cn3c(n2)sc2cc(C)ccc23)cc1 | -4.1 | 1.4 | 78.3* | -4.7
CCCOc1ccc(/C=C/C(=O)NC2CCCC2)cc1 | 0.9 | -0.1 | -24.6 | -8.3
Cc1cc(NC(=O)COc2cc(Cl)ccc2Cl)no1 | -0.3 | -0.1 | -6.1 | -9.7
CC1(C)CC(=NNC(=O)c2n[nH]c3c2CCC3)CC(C)(C)N1 | 3.2 | 0.1 | 61.6* | 3.6
CC(=O)/C=C1\N(C)c2ccccc2C1(C)C | 1.3 | 0.1 | -10.3 | 10.1
CC1CCCCN1S(=O)(=O)c1ccc2c(c1)oc(=O)n2CC(=O)NC1CCCC1 (stereo not drawn) | -2.9 | 0.0 | 7.4 | 13.1
COc1ccc(CCNC(=O)CNC(=O)c2nn(-c3ccc(OC)c(OC)c3)c(=O)c3ccccc23)cc1OC | -0.2 | 0.4 | 39.6* | 0.6
COc1ccc(C=C(C(=O)Nc2ccccc2OC)C(=O)Nc2ccccc2OC)cc1O | 0.7 | 0.4 | 57.0* | 3.4
CCNc1nc(NC(C)CC)nc(ON=C(C)C)n1 (stereo not drawn) | -0.2 | 0.2 | 35.9* | 28.8
COc1ccc2sc(Nc3nc(-c4ccccn4)cs3)nc2c1 | 3.6 | -1.2 | 36.6* | 24.9
COc1ccc2sc(Nc3ccc4c(c3)OCCO4)nc2c1 | -3.1 | -0.1 | -25.6 | 0.9
CCOC(=O)C1=C(CN2CCC(C(N)=O)CC2)NC(=O)NC1c1cccs1 (stereo not drawn) | -1.2 | 2.6* | -1.3 | -8.9
COC(=O)C1=C(C)NC2=C(C(=O)CC(c3ccc(OC)c(OC)c3)C2)C1c1ccc(O)cc1 (stereo not drawn) | 1.1 | -0.3 | 3.0 | 14.8
COC(CNC(=O)c1ccc2c(c1)N=C(C)c1cc(Cl)ccc1S2)OC | 1.1 | -0.1 | 37.7* | -1.3
CC(=O)Nc1ccc2nc(SCC(=O)NCCOc3ccc(Cl)cc3)sc2c1 | 1.5 | 0.1 | 1.2 | 3.6
SMILES | GPR151 ag | FBW7 activator | TEAD-YAP block | MITF inh
COc1cc(-c2nc3ccc(C(=O)NCCc4ccc(C)cc4)cc3nc2-c2cc(OC)c(OC)c(OC)c2)cc(OC)c1OC | 0.7 | 0.5 | 37.9* | 21.8
CN(CC(=O)NC1CCCCCC1)c1nnc(N2CCCC2=O)s1 | -1.6 | 0.7 | -1.9 | 9.3
NC(=O)c1ccccc1NC(=O)c1ncoc1-c1ccccc1C(F)(F)F | -2.0 | 0.1 | 49.2* | -0.3
COc1ccc2cnn(-c3nc4ccccc4[nH]3)c(=O)c2c1OC | -4.3 | -0.4 | 43.0* | -4.5
Cc1ccc(S(=O)(=O)N2CCCCC2CCNC(=O)Nc2ccccc2)cc1 (stereo not drawn) | -1.1 | -0.1 | 9.5 | 6.9
CCN1C(C)=C(C(=O)OC)[C@@H](c2ccccc2)N2C(=O)[C@@]3(C(=O)OC)O[C@@]12[C@@H]1C(=O)N(C)C(=O)[C@@H]13 | -2.3 | 0.1 | . | 12.2
C=CCN(CC=C)CCOc1ccccc1OC(C)C | 2.1 | -0.1 | -5.1 | 35.1
CS(=O)(=O)Nc1cccc(-c2cnc3c(Nc4ccc(Cl)cc4)nccn23)c1 | -1.4 | 0.3 | 0.6 | 19.3
COc1ccc(C2Oc3ccccc3C3=C2C(c2cccs2)n2ncnc2N3)cc1OC (stereo not drawn) | 0.2 | 0.0 | 52.0* | 6.7
C=CCc1cc(C)ccc1OCC(O)Cn1c(C)nc2ccccc21 (stereo not drawn) | 0.1 | 0.0 | 47.3* | 10.2
COc1cc(-c2nc(Nc3ccc(OCc4ccccc4)cc3)c3ccccc3n2)cc(OC)c1OC | -0.2 | 0.1 | 9.8 | 4.7
COc1ccc(S(=O)(=O)Nc2ccc(NC(C)=O)cc2)cc1Cl | -0.2 | -0.1 | 0.8 | -5.0
COCCNc1c(-c2cc(Cl)c(O)c(Cl)c2)nc2cnccn12 | -1.1 | -0.1 | -10.1 | -10.7
COCCNC(=S)Nc1ccc(Nc2ccc(OC)cc2)cc1 | -0.2 | -0.3 | -5.3 | 17.0
CCc1c(C(=O)c2ccc(Cl)cc2)oc2ccc3c(C)cc(=O)oc3c12 | -1.9 | 1.2 | -6.3 | 28.1
NN1C(=O)/C(=C\c2ccco2)SC1=S | -0.7 | -0.2 | 1.6 | 75.4*
OCc1ccccc1-c1cnc2ccc(NCc3cccs3)nn12 | 0.2 | 0.0 | 4.1 | 12.8
CCN(CC)c1ccc2cc(C(=O)Nc3cccc(C)c3)c(=N)oc2c1 | 0.0 | 2.4* | -2.4 | 18.1
COc1ccc(OC)c(C2C(C#N)=C(N)Oc3c2c(=O)[nH]c2ccccc32)c1 (stereo not drawn) | 0.3 | 0.2 | -4.7 | 1.5
Cc1onc(-c2c(Cl)cccc2Cl)c1C(=O)N1CCN(c2cccc(C(F)(F)F)c2)CC1 | 1.4 | 0.1 | 54.5* | 16.4
Cn1nccc1Nc1nc(NC2CC2)c2ncn(-c3ccccc3)c2n1 | -2.5 | 0.0 | 40.4* | 5.9
CC[n+]1c(/C=C2\Sc3oc4ccccc4c3N2C)ccc2cc(C)ccc21 | -0.4 | 0.4 | 43.7* | 13.9
CC(C)C(=O)N1CCN(c2ccc(NC(=O)c3ncn[nH]3)cc2)CC1 | -4.4 | -0.6 | -1.9 | 3.5
O=C(O)c1ccc2nc(N3CCCCC3)sc2c1 | -5.7 | -0.1 | -19.4 | 0.0
CCc1ccc(S(=O)(=O)Nc2ccc3oc(C)c(C(=O)OC)c3c2)cc1 | 3.3 | -0.2 | 60.1* | -5.3
SMILES | GPR151 ag | FBW7 activator | TEAD-YAP block | MITF inh
FC(F)(F)c1cccc(-c2cc(NCCCn3ccnc3)nc(-c3ccccn3)n2)c1 | 0.6 | -0.8 | 6.5 | 20.8
COc1ccc(/C=N/NC(=O)c2cccc(Br)c2)cc1 | -0.3 | -0.1 | -66.0 | 2.8
NC(CO)C(=O)N/N=C/c1ccc(O)c(O)c1O (stereo not drawn) | -0.4 | -0.9 | -5.0 | 95.8*
O=C(O)CC1S/C(=N/N=C/c2cccc(OCc3ccccc3)c2)NC1=O (stereo not drawn) | -0.1 | -0.1 | -2.1 | 20.0
c1cn(CCCNc2cc(-c3ccc(OC4CCCCO4)cc3)ncn2)cn1 (stereo not drawn) | -1.0 | 0.0 | 49.8* | 20.1
COc1cc(NS(=O)(=O)c2ccc(OC)c(OC)c2)c(OC)cc1Cl | 1.5 | 0.1 | 48.5* | 8.5
O=C(NCCCO)c1ccc2nc(-c3ccco3)c(-c3ccco3)nc2c1 | -0.4 | -1.2 | 10.0 | 82.7*
CCOC(=O)COc1cccc(/C=C2\Oc3cc(OC)ccc3C2=O)c1 | 0.2 | 0.2 | -1.1 | 5.5
